Laboratory results published in PubChem BioAssay AID687001 (Broad Institute, 2013).
Measured potencies and affinities stand elsewhere.

Molecular target: Protein S100-A4 (Homo sapiens) (UniProt P26447)
Experiment: human S100A4 peptide interaction inhibition curves – biochemical, fluorescence polarization, cherry-picked hits, dose response (AID 687001);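 further: 0% = DMSO neutral control wells and -100% = TFP positive control wells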
Conditions: FP, S100A4/TAMRA-myosin IIA peptide binding; series mostly up to 11 µM; activity change, negative = inhibition: at the top concentration;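 active means signal-lowering compounds whose fitted half-maximal concentration is at or below twice the top tested dose in every run; inconclusive means runs disagree, flat 30 to 70% inhibition, or poor curve fit; inactive means the rest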

Sequence of Protein S100-A4 (Homo sapiens) (P26447 whole entry, looked up): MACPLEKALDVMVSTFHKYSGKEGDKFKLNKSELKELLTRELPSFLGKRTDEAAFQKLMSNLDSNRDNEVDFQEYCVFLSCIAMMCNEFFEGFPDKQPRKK

Activity change, negative = inhibition, inactive:
COC(=O)[C@]12CCCCC=C1N(Cc1ccc(Cl)cc1Cl)C(=O)[C@H](CC(=O)N1CCCC1)C2 -3.46%, Cc1ccc(CNC(=O)Cn2cnc(C(=O)Nc3ccc(C)c(C)c3)n2)o1 -3.72%, CCN(CC(=O)NCc1ccc(F)cc1)C(=O)/C=C/c1ccc(OC)c(S(=O)(=O)NC(C)C)c1 -0.904%
